We go through 56 compounds from PubChem BioAssay AID1851 (National Center for Advancing Translational Sciences (NCATS), 2009).

Several values for one entry are separate records, joined by “and”; a condition that tells them apart may be missing. Equal entries are not always repeated. About 5,100 (32%) of roughly 16,000 compounds were called active. Roughly 25% stayed inconclusive and do not appear here. Calls come from the whole dose curve; as a rule, active = well fitted curve in the direction sought with a large enough effect; inconclusive = small, poorly fitted or top-dose-only effect, or effect the other way; inactive = no such curve, though single readings can be large or run the other way. The list shows a part of the results.
% is set by controls: 0 for no effect and ±100 for the full control effect.

This assay deals with Cytochrome P450 3A4 (Homo sapiens) (UniProt P08684). The assay is described as follows: Cytochrome panel assay with activity outcomes. The conditions noted are these: recombinant CYP, pro-luciferin dealkylation, luminescence, p450-cyp3a4; series mostly up to 57.1 µM; activity, negative = inhibition: at the top concentration.
Sequence of Cytochrome P450 3A4 (Homo sapiens) (P08684 whole entry, looked up): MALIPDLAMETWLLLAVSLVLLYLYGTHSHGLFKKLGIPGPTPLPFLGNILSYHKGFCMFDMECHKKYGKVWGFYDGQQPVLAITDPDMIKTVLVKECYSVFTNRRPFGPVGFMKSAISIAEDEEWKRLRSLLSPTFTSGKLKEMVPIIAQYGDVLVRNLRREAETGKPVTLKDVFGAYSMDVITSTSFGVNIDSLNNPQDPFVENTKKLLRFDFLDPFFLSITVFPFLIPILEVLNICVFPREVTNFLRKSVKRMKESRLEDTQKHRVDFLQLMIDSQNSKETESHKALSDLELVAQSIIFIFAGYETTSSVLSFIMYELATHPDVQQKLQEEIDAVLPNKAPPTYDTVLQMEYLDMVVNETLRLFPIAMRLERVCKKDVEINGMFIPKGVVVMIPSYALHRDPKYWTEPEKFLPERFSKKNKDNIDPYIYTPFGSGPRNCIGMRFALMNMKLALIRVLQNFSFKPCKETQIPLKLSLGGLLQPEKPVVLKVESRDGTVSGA
By AC50 is commonly meant the midpoint of the concentration-response curve, whichever way the signal moves. As to `NOCC(=O)O`, the AC50 entry is “inactive”.
On the same count and under the same terms, in the case of `O=c1c2c(-c3cccs3)csc2[nH]c(=S)n1-c1ccccc1` it was 14.1 µM (active).
Take `Oc1c(CN2CCOCC2)cc(-c2ccccc2)cc1CN1CCOCC1`: the AC50 was 15.8 µM (active).
Still for that read-out and setting: in the case of `Cc1ccccc1C(=O)Nc1cccc(NC(=S)NC(=O)c2cccs2)c1` it was 3.55 µM (active); in that of `O=C(NCc1cccnc1)C1COc2ccccc2O1` (stereo unspecified), 5.01 µM (active); in that of `OC(COCc1ccccc1)Cn1cnc2ccccc21` (stereo unspecified), 3.98 µM (active).
The same measure, in the same setting: in the case of `FC(F)(F)c1ccccc1-c1nc(NCc2cccnc2)c2ccccc2n1` it was 2 µM (active).
Consider `O=C(O)CC1(C(=O)O)CCCCC1`, for which the activity, negative = inhibition is -15.2% [at 11.4 µM] (inactive).
Turning to `COc1ccc(O[C@H]2C=C[C@@H](c3ccccc3)O[C@H]2COC(=O)CC/C(C)=N/OCC[C@@H]2C=C[C@H](OC(C)=O)[C@H](COC(C)=O)O2)cc1`, the AC50 is 3.98 µM (active).
As to `O=C(Nc1cccc(F)c1)N1CCCC2(CCN(C(=O)c3cc(C(F)(F)F)cc(C(F)(F)F)c3)CC2)C1`, the concentration at half-maximal activity (AC50) was 12.6 µM (active).
Turning to `COc1ccc(NC(=O)CSc2nnc(Cc3cccn3C)n2CCc2ccccc2)c(OC)c1`, the AC50 is 2.24 µM (active).
Consider `C/C(=N/NC(=O)Cc1cccn1C)c1ccccc1`, for which the “activity, negative = inhibition” value was -28.1% (inactive).
Still for that read-out and setting: with `Nc1nc2c(ncn2[C@@H]2C=C[C@@H](CO)C2)c(=O)[nH]1` the figure was -2.95% [at 11.4 µM] (inactive).
For `CC(=O)C1=NOC(CNC(=O)c2c(-c3ccccc3Cl)noc2C)C1` (stereo unspecified), the AC50 is 15.8 µM (active).
For the compound `C#CCSc1nncn1C(=O)/C=C/c1ccccc1`, the activity, negative = inhibition was -0.406% [at 2.29 µM] (inactive).
Still for that read-out and setting: with `O=C1C2C3C=CC(C2C(=O)N1CN1CCOCC1)C1C2C(=O)N(CN4CCOCC4)C(=O)C2C31` (stereo unspecified) the figure was -1.18% [at 11.4 µM] (inactive).
In the case of `O=C1c2ccccc2NC(c2ccc(Cl)cc2Cl)N1O` (stereo unspecified), the “activity, negative = inhibition” value was -28.7% (inactive).
On the same count and under the same terms, in the case of `CC(=O)c1c(O)cc(=O)n(-c2ccccc2)c1-c1ccc(C)cc1` it was -6.63% (inactive).
With `N#CN(CC(N)=O)c1nc(N2CCCCC2)nc(N2CCCCC2)n1`, the “activity, negative = inhibition” value was -13.4% [at 11.4 µM] (inactive).
For the compound `CCC1C(=O)N=C(SCC(=O)Nc2ccc(C(=O)OC)cc2)NC1=O` (stereo unspecified), the “activity, negative = inhibition” value is 13.9% (inactive).
With `C[C@H]1C2=C3C(CC[C@H]4C(OCc5ccc(F)cc5C(F)(F)F)OC[C@](C)([C@@H]34)N(C(=O)OC(C)(C)C)C2)C2COC(=O)OCC21` (stereo partly specified), the AC50 was 20 µM (active).
Take `Cn1ccnc1SCC(=O)Nc1sccc1C#N`: the concentration at half-maximal activity (AC50) is 14.1 µM (active).
Take `O=C(CCCc1ccccn1)c1ccccc1`: the activity, negative = inhibition was -27.1% [at 11.4 µM] (inactive).
With `c1csc(CNc2nc(-c3ccoc3)nc3ccccc23)c1`, the AC50 is 7.94 µM (active).
The same measure, in the same setting: in the case of `O=C1c2cccc3cccc(c23)C(=O)N1CC1CCN(CC(O)COc2ccc3ccccc3c2)CC1` (stereo unspecified) it was 7.94 µM (active).
Regarding `Clc1ccc2c(NCCNc3ccnc4cc(Cl)ccc34)ccnc2c1`, the activity, negative = inhibition is 4.32% [at 11.4 µM] (inactive).
Same read-out and setting: with `CCOC(=O)C(NC(C)=O)C(=O)O` (stereo unspecified) the figure was 1.64% (inactive); with `CC1(C)O[C@H]2[C@@H](c3[nH]nc4c(=O)[nH]c(=O)[nH]c34)OC[C@H]2O1`, -0.0029% [at 11.4 µM] (inactive); with `CC(C)=CCc1c(C)nc2ccccc2c1C(=O)O`, 3.07% (inactive).
Turning to `O=C(/C=C/c1ccccc1)NNC(=O)c1cccnc1`, the activity, negative = inhibition was -12% [at 2.29 µM] (inactive).
With `COc1ccc(C(=O)N/N=C(\C)Cn2nc([N+](=O)[O-])cc2C)cc1`, the activity, negative = inhibition is -3.05% [at 2.29 µM] (inactive).
On to `CC1CCN(C(=O)C2CCN(S(=O)(=O)c3cccc4nonc34)CC2)CC1`, for which the “activity, negative = inhibition” value was -12% (inactive).
`CCOc1cc(C)ccc1OCc1nnc(SCC(=O)c2cccc([N+](=O)[O-])c2)n1CC`: the concentration at half-maximal activity (AC50) was 2.82 µM (active).
In the case of `CC(=O)N1CCN(c2nc(C)nc3sc4c(c23)CCC(C)C4)CC1` (stereo unspecified), the “activity, negative = inhibition” value is -28.1% (inactive).
With `COc1cccc([C@H](O)Cn2cc(-c3ccc(CON=C(C)C)cc3)nn2)c1`, the activity, negative = inhibition is -19.8% [at 11.4 µM] (inactive).
`CCC(NC(=O)c1ccccc1NC(=O)c1ccco1)C(=O)NC1CCCCC1` (stereo unspecified): the AC50 was 6.31 µM (active).
Same read-out and setting: with `Cc1ccccc1NC(=O)CSc1nnc(-c2ccccc2)n1-c1ccccc1` the figure was 3.55 µM (active).
Regarding `COC(=O)c1ccc(NC(=O)C2CCCCC2C(=O)O)cc1` (stereo unspecified), the “activity, negative = inhibition” value is 7.03% (inactive).
Same read-out and setting: in the case of `CN(C)CCNc1ccccn1` it was -5.4% [at 11.4 µM] (inactive); in that of `Nc1ncnc2c1ncn2[C@H]1O[C@@H](C(=O)OCCO)[C@@H](O)[C@H]1O`, -12.9% [at 11.4 µM] (inactive).
For the compound `CCN1CCc2nc(NC(=O)c3ccc4c(c3)OCCO4)sc2C1`, the AC50 was 14.1 µM (active).
Consider `Cc1cc(N2C(=O)C(O)=C(C(=O)c3ccco3)C2c2ccc(O)cc2)no1` (stereo unspecified), for which the “activity, negative = inhibition” value was -0.524% (inactive).
The same measure, in the same setting: with `COCCN1C(=O)C(=O)/C(=C(/O)c2cccc(OC)c2)C1c1ccc(C)o1` (stereo unspecified) the figure was -3.3% (inactive).
Regarding `Cc1ccccc1-c1nc(-n2ccnc2)c2ccccc2n1`, the AC50 is 0.398 µM (active).
Take `C[N+](C)(N)CCC[N+](C)(C)N`: the “activity, negative = inhibition” value was -4.61% [at 11.4 µM] (inactive).
`O=C(Cc1ccc(Cl)cc1)Nc1cccc(-c2nnc(-c3ccco3)o2)c1`: the AC50 is 7.94 µM (active).
With `NCCC(=O)O`, the “activity, negative = inhibition” value was -12.8% (inactive).
In the case of `Cc1cc2c(s1)CCCCC(=O)N2`, the “activity, negative = inhibition” value is 23.4% (inactive).
For the compound `O=C(Nc1nnc(C2CC2)s1)C1Cc2ccccc2CN1S(=O)(=O)c1ccccc1F` (stereo unspecified), the half-maximal activity concentration (AC50) is 7.08 µM (active).
Regarding `C[C@@H](C(=O)NCc1ccc(S(C)(=O)=O)cc1)[C@@H]1C[C@@]1(C)[C@@H](NC(=O)OCc1ccccc1)c1ccccc1`, the AC50 was 1 µM (active).
Same read-out and setting: in the case of `C(=N/Nc1nnc2c(n1)[nH]c1ccccc12)/c1cccnc1` it was 3.98 µM (active).
As for `CN(C)CCCN1CC(C(=O)O)CC1=O` (stereo unspecified), the “activity, negative = inhibition” value is -11.5% (inactive).
For the compound `C/C(CCC(=O)OC[C@@H]1O[C@H](C#Cc2ccccc2)C=C[C@@H]1Oc1ccc(C)cc1)=N/O[C@@H](C)c1cn([C@H](CO)Cc2ccccc2)nn1`, the AC50 was 3.98 µM (active) and 3.16 µM (active).
Regarding `CN(C)c1nc(-c2cccc(NS(C)(=O)=O)c2)nc2ccccc12`, the half-maximal activity concentration (AC50) was 6.31 µM (active).
Turning to `CN(Cc1ccco1)c1cc(-c2ccc3c(c2)OCO3)ncn1`, the AC50 was 3.98 µM (active).
As for `COC(=O)c1ccc(Cl)c(NC(=O)c2ccc(-c3ccccc3)cc2)c1`, the activity, negative = inhibition is 0.213% [at 2.29 µM] (inactive).
